Most compounds without a hit are left out; they make up all but 19% or so of the library.
DT40 TDP1 CPT: growth inhibition of DT40 Tdp1-/-;hTDP1 cells with camptothecin (screen for TDP1 inhibitors) | hit rate 12% among 420,000 | chicken DT40 Tdp1-/-;hTDP1 cells + 20 nM CPT, ATP luminescence, 48 h | Potency, µM (series often up to 46.2 µM), most hits filed as inhibitors | AID 686979; note: nearly all actives have a fitted effect of over 55% in size
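Cell growth measured by CellTiter-Glo luminescence after a minimum 48 h, 37 C compound exposure with 20 nM CPT in Tdp1-knockout DT40 cells stably expressing hTDP1, seeded 400/well; qHTS titration format.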
DT40 TDP1 no CPT: qHTS for Inhibitors of human tyrosyl-DNA phosphodiesterase 1 (TDP1): qHTS in cells in absence of CPT | DT40 Tdp1-/- hTDP1 cells, no CPT, ATP luminescence, 48 h | Potency, µM (highest dose often 46.2 µM), actives largely listed as inhibitors | hit rate 15% among 420,000 | AID 686978, 2013; note: nearly all actives have a fitted effect of over 55% in size
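Cells were dispensed at 400 per well, compounds added by pin tool, plates incubated ≥48 hr at 37 °C, then CellTiter-Glo added for 30 min at room temperature before luminescence reading. Line: DT40 Tdp1-/- complemented with hTDP1; camptothecin omitted.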
TDP1 block: TDP1 (human) enzyme inhibition; hit rate 0.28% among 350,000; recombinant TDP1, AlphaScreen DNA substrate cleavage; Q9NUW8; Potency, µM (highest dose often 130 µM), usual class: inhibitors; note: nearly all actives have a fitted effect of over 40% in size
Target sequence (Q9NUW8 whole entry, looked up): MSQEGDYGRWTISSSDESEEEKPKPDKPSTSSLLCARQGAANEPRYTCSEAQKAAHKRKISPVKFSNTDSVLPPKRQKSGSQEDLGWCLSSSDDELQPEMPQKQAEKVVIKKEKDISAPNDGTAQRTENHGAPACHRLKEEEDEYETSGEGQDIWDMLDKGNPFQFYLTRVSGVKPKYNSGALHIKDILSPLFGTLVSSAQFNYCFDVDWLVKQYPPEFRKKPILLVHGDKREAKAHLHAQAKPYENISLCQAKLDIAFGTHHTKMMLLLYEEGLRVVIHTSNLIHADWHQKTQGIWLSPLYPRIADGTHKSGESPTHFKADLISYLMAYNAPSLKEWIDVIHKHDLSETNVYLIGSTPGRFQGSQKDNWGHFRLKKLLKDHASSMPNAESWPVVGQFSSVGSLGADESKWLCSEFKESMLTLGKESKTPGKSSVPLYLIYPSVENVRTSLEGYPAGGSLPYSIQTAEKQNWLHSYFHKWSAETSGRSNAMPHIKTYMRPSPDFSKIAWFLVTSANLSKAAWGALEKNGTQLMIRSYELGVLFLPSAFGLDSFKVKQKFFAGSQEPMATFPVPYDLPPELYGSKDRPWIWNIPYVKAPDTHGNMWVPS
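Tdp1 1 nM final; 15 min RT w/ cpd; substrate 15 nM, 5 min; beads 10 ug/ml, 10 min; AlphaScreen read. Neg ctrl: no enzyme.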
VP16 counter: counter-screen for ROR gamma inhibitors: Gal4-VP16 reporter. Drosophila S2 Gal4-VP16 UAS-luciferase, luminescence, 20 h. Potency, µM (series often up to 53.6 µM), usual class: inhibitors. hit rate 3.5% among 310,000;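 note: Gal4-VP16 expression switched on by copper sulfate through the metallothionein promoter; nearly all actives have a fitted effect of over 50% in size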
RORg inh: blocks mouse ROR gamma transcriptional activity; P51450; Drosophila S2 Gal4-RORgamma UAS-luciferase reporter, 20 h; Potency, µM (titrated, usually from 53.6 µM), hits mostly inhibitors; hit rate 5.4% among 310,000; AID 2551; note: nearly all actives have a fitted effect of over 60% in size
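Stably transfected Drosophila Schneider cells are the test system, with ROR gamma fused to Gal4 and luciferase under UAS control; luminescence is read after 20 hr of 700 uM copper sulfate induction at ambient temperature.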
Each line names hits and unclear results; the compound was inactive in the other large screens. Calls come from the whole dose curve; as a rule, active = well fitted curve in the direction sought with a large enough effect; inconclusive = small, poorly fitted or top-dose-only effect, or another doubt; inactive = no such curve, though single readings can be large; an effect the other way counts as inactive or inconclusive.

C/C(=N\NC(N)=S)C1=CCC2C3CC[C@H]4CC(O)CC[C@]4(C)C3CC[C@]12C (some centres not stated)	DT40 TDP1 CPT 18µM, DT40 TDP1 no CPT 5.2µM, VP16 counter inconclusive, RORg inh 2.5µM (no result: TDP1 block)
COc1cccc(-c2nc(CS(=O)CC(=O)N3CCN(c4cccc(C(F)(F)F)c4)CC3)c(C)o2)c1 (configuration not stated)	DT40 TDP1 CPT 13µM, DT40 TDP1 no CPT 13µM (no result: VP16 counter, RORg inh)
O=C(c1ccco1)N1CCN(c2nc3ccc(Cl)cc3s2)CC1	DT40 TDP1 CPT inconclusive, DT40 TDP1 no CPT 23µM (no result: VP16 counter, RORg inh)
O=C(CN1C(=O)/C(=C\c2cccc(Br)c2)Oc2ccccc21)NCC1CCCO1 (configuration not stated)	DT40 TDP1 CPT inconclusive, DT40 TDP1 no CPT inconclusive
COc1ccc(C2NC(=O)CCC2[N+](=O)[O-])c(OC)c1OC (configuration not stated)	none
C=CCC1(CC=C)CCCN1C(=O)C1CCC(=O)N(Cc2ccc(Cl)cc2)C1 (configuration not stated)	DT40 TDP1 CPT 10.3µM, DT40 TDP1 no CPT 8.2µM (no result: TDP1 block, VP16 counter, RORg inh)
O=C1c2ccccc2NC(c2ccc(F)cc2)N1Cc1ccco1 (configuration not stated)	none
CCCCc1ccc(NC(=O)N[C@H](C(=O)O)C(C)CC)cc1 (some centres not stated)	DT40 TDP1 CPT inconclusive, DT40 TDP1 no CPT 10µM
Cc1ccc(C(=O)N2CCN(c3cccc(C)c3C)CC2)o1	DT40 TDP1 CPT 16µM, DT40 TDP1 no CPT inconclusive (no result: VP16 counter, RORg inh)
O=c1c(-c2nnc(SCc3ccc(Cl)cc3Cl)o2)cccn1Cc1ccccc1	DT40 TDP1 CPT inconclusive, DT40 TDP1 no CPT inconclusive, RORg inh inconclusive
O=C(NC1CCCCC1)C(c1ccccc1F)N(Cc1ccco1)C(=O)Cn1nnc2ccccc21 (configuration not stated)	DT40 TDP1 CPT inconclusive, DT40 TDP1 no CPT 18µM
O=C(c1cc(-c2ccncc2)nc2ccccc12)N1CCN(S(=O)(=O)/C=C/c2ccccc2)CC1	DT40 TDP1 CPT inconclusive, DT40 TDP1 no CPT 18µM
COc1ccc(OC)c(NC(=O)NC2CCCc3ccccc32)c1 (configuration not stated)	none
CCOC(=O)C1(CC2CC2)CCN(C(=O)c2cc(C3CC3)nc3ccccc23)CC1	DT40 TDP1 CPT inconclusive, DT40 TDP1 no CPT 23µM (no result: TDP1 block)
CCOc1cc(CNCCSc2nnnn2C)cc(Br)c1OCc1ccccc1F	DT40 TDP1 CPT 16µM, DT40 TDP1 no CPT 13µM
COCCN1C(=O)N[C@@H](c2cccc(C(F)(F)F)c2)C(C(=O)OC)=C1C	DT40 TDP1 CPT inconclusive (no result: VP16 counter, RORg inh)
O=C(NNc1ccccc1[N+](=O)[O-])NC1CCCCC1	none
CC1Cc2cc(S(=O)(=O)CCC(=O)N3CCN(c4ccccc4)CC3)ccc2N1C(=O)C1CC1 (configuration not stated)	DT40 TDP1 CPT inconclusive, DT40 TDP1 no CPT inconclusive
Cc1ccccc1OCC(O)CN(Cc1ccccc1O)C1CCCCC1 (configuration not stated)	DT40 TDP1 CPT 16µM, DT40 TDP1 no CPT 13µM, RORg inh inconclusive
CCN1C(=NCC2CC2)N[C@@H](c2cccc(C(F)(F)F)c2)C(C(=O)OC)=C1C	DT40 TDP1 CPT inconclusive, DT40 TDP1 no CPT 10µM (no result: TDP1 block)
COc1ccc(-c2nnn(CC(=O)N(Cc3ccccc3Cl)C(C(=O)NCC3CCCO3)c3ccco3)n2)cc1 (configuration not stated)	DT40 TDP1 CPT inconclusive, DT40 TDP1 no CPT 18µM
O=C1OCC2OC(O)C(O)C(O)C2OC(=O)c2cc(O)c(O)c(O)c2-c2c(O)c(O)c3oc(=O)c4c(c(O)c(O)c5oc(=O)c2c3c54)-c2c1cc(O)c(O)c2O (configuration not stated)	TDP1 block 0.14µM (no result: DT40 TDP1 CPT, DT40 TDP1 no CPT)
CCCN(CCC)C(=O)c1ccc2c(=O)n(Cc3ccco3)c(=S)[nH]c2c1	DT40 TDP1 CPT inconclusive, VP16 counter inconclusive, RORg inh 3.2µM

Assay outcomes as filed in PubChem BioAssay.
